Assay results published in PubChem BioAssay (NCI).
This is part of a sample that, as a whole, favours compounds with a hit. Of some 83,000 tested, about 20% had one in any assay.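 Interpretation: 100, growth as untreated; towards 0, rising growth inhibition; 0, no net growth; 0 to -100, cell death. Compounds scoring below 10 were considered active.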 Unmarked numbers belong to inactive results. Active and inactive are the calls of the source.

Columns and labels:
Assay in all cases: NCI-60 one-dose screen, 48 h (100 = growth as untreated, 0 = no growth, -100 = all killed)
Conditions in all cases: 10 µM unless noted
SK-MEL-2 melanoma = system: SK-MEL-2 melanoma
EKVX NSCLC = system: EKVX NSCLC
SN12C renal = system: SN12C renal
UO-31 renal = system: UO-31 renal
TK-10 renal = system: TK-10 renal
ACHN renal = system: ACHN renal
CAKI-1 renal = system: CAKI-1 renal
A498 renal = system: A498 renal
CCRF-CEM leukemia = system: CCRF-CEM leukemia
MOLT-4 leukemia = system: MOLT-4 leukemia
SR leukemia = system: SR leukemia
OVCAR-8 ovarian = system: OVCAR-8 ovarian
OVCAR-5 ovarian = system: OVCAR-5 ovarian
OVCAR-4 ovarian = system: OVCAR-4 ovarian
SK-OV-3 ovarian = system: SK-OV-3 ovarian
IGROV1 ovarian = system: IGROV1 ovarian
OVCAR-3 ovarian = system: OVCAR-3 ovarian
HS 578T breast = system: HS 578T breast
NCI/ADR-RES ovarian = system: NCI/ADR-RES ovarian
RPMI-8226 leukemia = system: RPMI-8226 leukemia

Compound	growth (SK-MEL-2 melanoma)	growth (EKVX NSCLC)	growth (SN12C renal)	growth (UO-31 renal)	growth (TK-10 renal)	growth (ACHN renal)	growth (CAKI-1 renal)	growth (A498 renal)	growth (CCRF-CEM leukemia)	growth (MOLT-4 leukemia)	growth (SR leukemia)	growth (OVCAR-8 ovarian)	growth (OVCAR-5 ovarian)	growth (OVCAR-4 ovarian)	growth (SK-OV-3 ovarian)	growth (IGROV1 ovarian)	growth (OVCAR-3 ovarian)	growth (HS 578T breast)	growth (NCI/ADR-RES ovarian)	growth (RPMI-8226 leukemia)
O=C1/C(=C/c2ccccc2[N+](=O)[O-])COc2ccc(O)c(O)c21	3.35% (active)	7.9% (active)	-29.1% (active)	-67.8% (active)	3.34% (active)	3.22% (active)	6.79% (active)	77.4%	-2.4% (active)	-8.56% (active)	3.56% (active)	10.3%	-33% (active)	2.9% (active)	40.8%	-6.14% (active)	-63.2% (active)	-0.42% (active)	5.96% (active)	
COc1ccc(Cn2cnc3cc(C(=O)Nc4cccc5ccccc45)ccc32)c(OC)c1	44.4% [30 µM]	37.9% [30 µM]	7.29% [30 µM] (active)	29.8% [30 µM]	76.8% [30 µM]	23.8% [30 µM]	18% [30 µM]	-13.9% [30 µM] (active)	12.6% [30 µM]	6.04% [30 µM] (active)	-17% [30 µM] (active)	14.7% [30 µM]	16.3% [30 µM]	44.4% [30 µM]	31% [30 µM]	14.7% [30 µM]	-17.8% [30 µM] (active)	29.8% [30 µM]	3.4% [30 µM] (active)	
O=C(CCc1nc(-c2cccc(Cl)c2)no1)Nc1ccccn1	105%	92.6%	94.9%	88.1%	111%	101%	89.4%	92.5%	95%	96.8%	89.1%	106%	100%	107%	104%	90.4%	108%	93.8%	95%	
COc1ccc(-n2sc(=O)n(Cc3ccc(COC(=O)C(C)c4ccc(CC(C)C)cc4)cc3)c2=O)cc1 (stereo unspecified)	89.7%	77.4%	23.4%	-6.91% (active)	10.1%	-44.4% (active)	30.9%	83.3%	-22.2% (active)	-18.3% (active)	-27.4% (active)	50.1%	63.6%	18.3%	96.1%	42.5%	-67.3% (active)	77.8%	76.7%	
COc1cc(NC(=O)c2cc(O)c(CC=C(C)C)c(O)c2)cc2c1O[C@]1(C)CC[C@@H](O)C(C)(C)[C@H]1C2	14.7%	41%	65.3%	-11.9% (active)	56.4%	36.2%	19.6%	-2.7% (active)	13%	-8.24% (active)	14.1%	54%	61.8%	51.5%		52.5%	31.6%	13.1%	96.4%	-29.3% (active)
O[C@H]1CO[C@H]2[C@@H]1OC[C@@H]2Oc1ccc(Nc2nc(Nc3ccc(F)c(Cl)c3)ncc2F)cc1Cl	113%	92.2%	97%	88%	105%	105%	93.5%	94.4%	103%	103%	110%	111%	105%	96.9%		102%	103%	98.7%	97.6%	116%
O=S(=O)(NCCNc1cc(-c2c(-c3cccc(O)c3)nc3sccn23)ccn1)c1ccc(Cl)cc1	79%	62.1%	52.8%	3.45% (active)	84.2%	61.2%	36.1%	57.1%	40.1%	33.9%		51.1%	107%	40.4%	75.1%	54.1%	64.2%	63.9%	87.6%	41.1%
C#C[C@]1(O)CC[C@H]2[C@@H]3CC=C4c5sc(N=C(N)N)nc5CC[C@]4(C)[C@H]3CC[C@@]21C	-13.4% (active)	12.7%	-56% (active)	-77.7% (active)	13.4%	-6.84% (active)	-19.9% (active)	-90.8% (active)	4.5% (active)	-8.43% (active)		10.1%	28%	29%	-57.2% (active)	14.4%	-44.2% (active)	-39.2% (active)	29.8%	-29% (active)
O=C(C[C@@]1(O)C(=O)Nc2c(Cl)ccc(Cl)c21)c1ccc(C2CC2)cc1	43.1%	46.5%	32.2%	37.9%	70.4%	39.6%	34.4%	-32.7% (active)	15.9%	18.9%		29.7%	33.4%	54.3%	38.6%	22.9%	-11.9% (active)	7.19% (active)	5.4% (active)	23.4%
